Like-named read-outs stand apart in the source and are kept apart here.
What was measured:
Conditions in all cases: n = 1
MST2 = system: T1, MST2
T1 construct: gene STK3

MST3 = system: T2, MST3
T2 construct: gene STK24

MST4 = system: MST4
MTOR = system: MTOR
MUSK = system: MUSK
MYLK2 = system: MYLK2
MYLK4 = system: MYLK4
MYLK = system: MYLK
MYO3A = system: MYO3A
MYO3B = system: MYO3B
[1] = concentration: 1 μM, replicates: in singlicate
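Further: KINOMEscan kinase panel screen.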

Compound | %Inh (MST2; [1]) [%] | %Inh (MST3; [1]) [%] | %Inh (MST4; [1]) [%] | %Inh (MTOR; [1]) [%] | %Inh (MUSK; [1]) [%] | %Inh (MYLK2; [1]) [%] | %Inh (MYLK4; [1]) [%] | %Inh (MYLK; [1]) [%] | %Inh (MYO3A; [1]) [%] | %Inh (MYO3B; [1]) [%] | %Inh (MST2; 1 µM) [%] | %Inh (MST3; 1 µM) [%] | %Inh (MST4; 1 µM) [%] | %Inh (MTOR; 1 µM) [%] | %Inh (MUSK; 1 µM) [%] | %Inh (MYLK2; 1 µM) [%] | %Inh (MYLK4; 1 µM) [%] | %Inh (MYLK; 1 µM) [%] | %Inh (MYO3A; 1 µM) [%] | %Inh (MYO3B; 1 µM) [%]
Cc1c(O)cccc1Nc1ccnc2ccc(C(F)(F)F)cc12.Cl [GW466413] | 0 | 0 | 0 | 0 | 0 | 0 | 0 | 0 | 0 | 0 |  |  |  |  |  |  |  |  |  | 
Cl.NC(=O)c1cccc(Nc2nccc(Nc3ccc(Oc4cccc(Cl)c4)c(Cl)c3)n2)c1 [GW659008] | 0 | 10 | 0 | 0 | 13 | 21 | 14 | 3 | 6 | 3 |  |  |  |  |  |  |  |  |  | 
COc1cccc(-c2cc(-c3c[nH]nc3-c3ccccn3)ccn2)c1 [GW680338] | 0 | 0 | 30 | 33 | 0 | 0 | 9 | 0 | 8 | 3 |  |  |  |  |  |  |  |  |  | 
COc1cc2ncnc(Nc3ccc4nc(-c5ccccc5)[nH]c4c3)c2cc1OC.Cl [GW282450] | 0 | 0 | 0 | 16 | 10 | 0 | 8 | 29 | 21 | 0 |  |  |  |  |  |  |  |  |  | 
Clc1cc(Cl)cc(Nc2ccnc(Nc3cc(Cl)cc(Cl)c3)n2)c1 [GSK175726] | 20 | 9 | 0 | 18 | 2 | 11 | 13 | 21 | 10 | 3 |  |  |  |  |  |  |  |  |  | 
Fc1cc(Cl)ccc1Nc1ccnc2cc(I)ccc12 [GW551191] | 9 | 0 | 0 | 8 | 0 | 0 | 0 | 11 | 13 | 0 |  |  |  |  |  |  |  |  |  | 
Cc1cccc(-c2nc(C)cc(Nc3ccncc3)n2)n1 [GSK257997] | 0 | 0 | 0 | 13 | 0 | 16 | 9 | 5 | 6 | 0 |  |  |  |  |  |  |  |  |  | 
Nc1nc(-c2nccs2)c(-c2ccnc3ccccc23)s1 [GW693542] | 75 | 0 | 0 | 15 | 15 | 11 | 0 | 11 | 3 | 0 |  |  |  |  |  |  |  |  |  | 
CCCc1ccc(S(=O)(=O)NC2CCN(c3ccnc(Nc4ccc(F)cc4)n3)C2)cc1 (stereo not drawn) [GSK1379715] | 0 | 0 | 0 | 0 | 8 | 0 | 0 | 0 | 11 | 0 |  |  |  |  |  |  |  |  |  | 
CN1C(=O)C(Nc2ccc(Cl)c(C(=O)O)c2)=C(c2ccc(Cl)cc2)C1=O [SB-404290] | 0 | 0 | 33 | 0 | 13 | 0 | 5 | 12 | 11 | 31 |  |  |  |  |  |  |  |  |  | 
COc1ccc(C2=C(Nc3cccc(C(=O)O)c3)C(=O)NC2=O)cc1 [SB-390765] | 0 | 9 | 16 | 0 | 9 | 0 | 0 | 14 | 12 | 0 |  |  |  |  |  |  |  |  |  | 
Cc1ccc(-c2cc(-c3c[nH]nc3-c3ccccn3)ccn2)cc1 [GW684088] | 3 | 25 | 0 | 22 | 0 | 39 | 13 | 18 | 46 | 5 |  |  |  |  |  |  |  |  |  | 
Fc1cccc(COc2nnc(-c3ccc4c(c3)CCO4)o2)c1 | 0 | 25 | 0 | 3 | 3 | 0 | 4 | 0 | 0 | 5 |  |  |  |  |  |  |  |  |  | 
Cc1cc(N2Cc3ccccc3C2)nc(Nc2ccc(S(=O)(=O)N3CCOCC3)cc2)n1.Cl [GSK1669917] | 0 | 0 | 0 | 9 | 0 | 0 | 0 | 12 | 0 | 0 |  |  |  |  |  |  |  |  |  | 
O=C(O)COc1ncnc2cc(-c3ccc4[nH]ncc4c3)sc12 | 40 | 24 | 0 | 14 | 9 | 31 | 22 | 7 | 0 | 0 |  |  |  |  |  |  |  |  |  | 
CC1=C(C(=O)Nc2cc3cn[nH]c3cc2F)C(c2ccc(C(F)(F)F)cc2)CC(=O)N1 (stereo not drawn) [GSK429286] | 0 | 0 | 0 | 13 | 6 | 0 | 0 | 13 | 0 | 0 |  |  |  |  |  |  |  |  |  | 
O=C(Nc1n[nH]c2nc(-c3nccs3)c(Br)cc12)C1CCCC1 [SB-742609] | 0 | 0 | 6 | 11 | 31 | 90 | 27 | 0 | 0 | 0 |  |  |  |  |  |  |  |  |  | 
Fc1cc(Cl)ccc1Nc1ccnc2cc(-c3ccc(CN4CCCCC4)o3)ccc12 [GW560116] | 0 | 15 | 0 | 0 | 0 | 27 | 5 | 11 | 31 | 0 |  |  |  |  |  |  |  |  |  | 

Compound | %Inh (MST2; [1]) [%] | %Inh (MST3; [1]) [%] | %Inh (MST4; [1]) [%] | %Inh (MTOR; [1]) [%] | %Inh (MUSK; [1]) [%] | %Inh (MYLK2; [1]) [%] | %Inh (MYLK4; [1]) [%] | %Inh (MYLK; [1]) [%] | %Inh (MYO3A; [1]) [%] | %Inh (MYO3B; [1]) [%] | %Inh (MST2; 1 µM) [%] | %Inh (MST3; 1 µM) [%] | %Inh (MST4; 1 µM) [%] | %Inh (MTOR; 1 µM) [%] | %Inh (MUSK; 1 µM) [%] | %Inh (MYLK2; 1 µM) [%] | %Inh (MYLK4; 1 µM) [%] | %Inh (MYLK; 1 µM) [%] | %Inh (MYO3A; 1 µM) [%] | %Inh (MYO3B; 1 µM) [%]
Cc1cccc(-c2nc(Nc3cccc(C(N)=O)c3)c3ccccc3n2)n1 [GW876019] | 20 | 0 | 0 | 35 | 0 | 0 | 0 | 28 | 11 | 20 |  |  |  |  |  |  |  |  |  | 
C[C@@H]1CCCCN1c1cc(-c2ccc3c(N)n[nH]c3c2)nc(N)n1 [GSK2258759] | 0 | 7 | 0 | 2 | 5 | 0 | 0 | 5 | 30 | 0 |  |  |  |  |  |  |  |  |  | 
Nc1ncnc2[nH]c(-c3ccccc3)nc12 [AH5015] | 0 | 0 | 1 | 9 | 18 | 0 | 30 | 7 | 8 | 0 |  |  |  |  |  |  |  |  |  | 
O=C(Nc1ccccc1)Nc1cccc(Oc2ccc3nccn3n2)c1 | 0 | 3 | 0 | 21 | 0 | 0 | 0 | 0 | 0 | 0 |  |  |  |  |  |  |  |  |  | 
O=S(=O)(c1ccc(-c2ccnc3[nH]ccc23)cc1)N1CCCC1 [GSK846226] | 4 | 14 | 0 | 12 | 0 | 3 | 62 | 22 | 10 | 0 |  |  |  |  |  |  |  |  |  | 
Cc1nnc(-c2ccc3occ(-c4ccc(S(C)=O)cc4)c3c2)[nH]1 (stereo not drawn) | 0 | 11 | 0 | 10 | 16 | 4 | 7 | 11 | 0 | 2 |  |  |  |  |  |  |  |  |  | 
Cc1ccccc1-n1cnc2c(N)ncnc21 [SKF-97510] | 15 | 18 | 0 | 0 | 0 | 0 | 0 | 0 | 0 | 42 |  |  |  |  |  |  |  |  |  | 
Cn1ccc2ncnc(Oc3cccc(C(=O)Nc4ccccc4)c3)c21 | 13 | 20 | 7 | 0 | 0 | 0 | 4 | 0 | 0 | 4 |  |  |  |  |  |  |  |  |  | 
CS(=O)(=O)c1ccc(-c2c(-c3ncn[nH]3)sc(N3CCOCC3)c2C#N)cc1 | 13 | 100 | 0 | 74 | 2 | 12 | 29 | 9 | 4 | 4 |  |  |  |  |  |  |  |  |  | 
COc1cc(Nc2nccc(N3CCC(NC(=O)Nc4cc(C)ccc4C)C3)n2)cc(OC)c1OC (stereo not drawn) [GSK1379762] | 0 | 6 | 0 | 10 | 25 | 6 | 0 | 12 | 2 | 0 |  |  |  |  |  |  |  |  |  | 
Cl.c1ccc(-c2n[nH]cc2-c2ccnc(-c3ccc(CN4CCOCC4)cc3)c2)nc1 [GW776245] | 0 | 0 | 0 | 42 | 1 | 10 | 0 | 2 | 0 | 1 |  |  |  |  |  |  |  |  |  | 
Cn1ccc2ncnc(Oc3ccc(Nc4nc5ccccc5[nH]4)cc3)c21 | 5 | 0 | 0 | 0 | 21 | 0 | 0 | 0 | 0 | 0 |  |  |  |  |  |  |  |  |  | 
Cc1ccc(NC(=O)Nc2cccc(C(F)(F)F)c2)cc1 [GSK955403] |  |  |  |  |  |  |  |  |  |  | 57 | 16 | 0 | 0 | 0 | 22 | 0 | 32 | 9 | 0
Cc1ccc(C(=O)Nc2ccc(Nc3ccnc4cc(-c5ccccn5)ccc34)cc2O)cc1.Cl [GW440146] | 0 | 0 | 0 | 17 | 14 | 6 | 0 | 5 | 11 | 0 |  |  |  |  |  |  |  |  |  | 
Cl.O=C(Nc1cccc(-c2nn3ncccc3c2-c2ccnc(Nc3cccnc3)n2)c1)c1c(F)cccc1F [GSK312879] | 19 | 0 | 0 | 15 | 23 | 13 | 1 | 2 | 0 | 0 |  |  |  |  |  |  |  |  |  | 
COc1cccc(NC(=O)NC2CCN(c3ccnc(Nc4ccc(F)cc4)n3)C2)c1 (stereo not drawn) [GSK1379721] | 17 | 0 | 0 | 19 | 0 | 1 | 6 | 0 | 25 | 6 |  |  |  |  |  |  |  |  |  | 
COc1ccc2nc(-c3cccc(C)n3)nc(Nc3ccncc3)c2c1 [GSK204919] | 0 | 0 | 0 | 43 | 1 | 0 | 0 | 5 | 0 | 0 |  |  |  |  |  |  |  |  |  | 
O=C(Nc1ccc2c(c1)OCO2)NC1CCN(c2ccnc(Nc3ccc(F)cc3)n2)C1 (stereo not drawn) [GSK1379724] | 0 | 0 | 0 | 5 | 2 | 1 | 0 | 0 | 24 | 0 |  |  |  |  |  |  |  |  |  | 

— article PMC5540273 (PLoS ONE, 2017)
